Laboratory results reported in PubChem BioAssay (Tox21).
“And” between values parts separate entries of the source, which are not always exact repeats. Equal values may be shown once. Inconclusive results are not listed. The source made the active and inactive calls. Unless noted, calls come from the whole dose curve; as a rule, active = well fitted curve in the direction sought with a large enough effect in the repeat runs; inconclusive = weak or mixed curves; inactive = no such curve, though single readings can be large; an effect the other way counts as inactive or inconclusive.

Experiments:
[1] = test system: thyroid hormone receptor (rat, GH3 cells); assay: qHTS assay to identify small molecule agonists of the thyroid receptor (TR) signaling pathway (AID 743066; calls by dose curve)
[2] = qHTS assay to identify small molecule antagonists of the estrogen receptor alpha (ER-alpha) signaling pathway - cell viability counter screen (AID 743074; calls by dose curve;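 note: HEK293 cells carrying ER-alpha-UAS-bla reporter stimulated with 17beta-estradiol; nearly all actives have a fitted effect of over 45% in size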; note: potency is the fitted concentration of half-maximal effect)
[3] = target: Aromatase (Homo sapiens) (UniProt P11511); assay: qHTS assay to identify aromatase inhibitors (AID 743083); note: nearly all actives have a fitted effect of over 55% in size; note: potency is the fitted concentration of half-maximal effect
[4] = target: Aryl hydrocarbon receptor (Homo sapiens) (UniProt P35869); assay: qHTS assay to identify small molecule that activate the aryl hydrocarbon receptor (AhR) signaling pathway (AID 743085); note: nearly all actives have a fitted effect of over 15% in size; note: potency is the fitted concentration of half-maximal effect;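 for activation: HG2L7.5c1 human HepG2 liver cells with stably integrated DRE-driven firefly reporter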
Procedure, shortened: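 A multiplexed format paired cell viability (CellTiter-Fluor fluorescence) with AhR-dependent luciferase output (ONE-Glo luminescence) in the same wells of HepG2 DRE-luc cells after 24 h compound exposure at 37C.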

[5] = qHTS assay for small molecule agonists of the antioxidant response element (ARE) signaling pathway - cell viability counter screen (AID 743203; calls by dose curve; note: nearly all actives have a fitted effect of over 55% in size; note: potency is the fitted concentration of half-maximal effect)
Procedure, shortened: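 Luminescence read-out (CellTiter-Glo, 30 min at room temperature) measured cell viability in the same wells as the ARE beta-lactamase reporter. HepG2 ARE-bla cells were treated with compounds for 16 hrs at 37C/5% CO2.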

[6] = qHTS assay for small molecule activators of the heat shock response signaling pathway - cell viability counter screen (AID 743209); note: nearly all actives have a fitted effect of over 50% in size; note: potency is the fitted concentration of half-maximal effect
Procedure, shortened: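 HSE-bla HeLa; 1500 cells/well; overnight 37 C, 5% CO2; compound 5 h 37 C; LiveBLAzer B/G substrate 2.5 h RT; CellTiter-Glo 30 min RT; luminescence.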

[7] = qHTS assay for small molecule activators of the heat shock response signaling pathway (AID 743210; active = well fitted activation curve with a large enough effect in the signal ratio in the repeat runs, with a control signal flat, not every such curve was filed as active; the % refers to the signal ratio)
Procedure, shortened: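 Compound exposure lasted 5 h at 37 C in HeLa cells carrying a heat-shock-element-driven beta-lactamase reporter. Read-out: fluorescence intensity after 2.5 h room-temperature loading with LiveBLAzer B/G FRET substrate.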

[8] = qHTS assay to identify small molecule agonists of the peroxisome proliferator-activated receptor delta (PPARd) signaling pathway - cell viability counter screen (AID 743211); note: nearly all actives have a fitted effect of over 55% in size; note: potency is the fitted concentration of half-maximal effect
Procedure, shortened: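 Tox21 library compounds, delivered in DMSO, were incubated 17 h with PPARd-bla HEK293H cells; cytotoxicity was taken from CellTiter-Glo luminescence read 30 min after reagent addition.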

[9] = qHTS assay to identify small molecule antagonists of the estrogen receptor alpha (ER-alpha) signaling pathway using the BG1 cell line - cell viability counter screen (AID 743081);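 note: compound given together with 17beta-estradiol as the ER stimulus; nearly all actives have a fitted effect of over 45% in size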; note: potency is the fitted concentration of half-maximal effect
[10] = qHTS assay to identify aromatase inhibitors - cell viability counter screen (AID 743084);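 note: cells stimulated with testosterone during compound exposure; nearly all actives have a fitted effect of over 55% in size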; note: potency is the fitted concentration of half-maximal effect
[11] = target: Peroxisome proliferator-activated receptor gamma (Homo sapiens) (UniProt P37231); assay: qHTS assay to identify small molecule agonists of the peroxisome proliferator-activated receptor gamma (PPARg) signaling pathway (AID 743094; active = well fitted activation curve with a large enough effect in the signal ratio in the repeat runs, not every such curve was filed as active; the % refers to the signal ratio)
Procedure, shortened: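 HEK293H PPARg-bla cells, 5 h settle at 37C/5% CO2; compound (DMSO) 17 h, 37C; B/G FRET substrate 1 h RT; fluorescence intensity read-out. qHTS format.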

[12] = qHTS assay to identify small molecule antagonists of the peroxisome proliferator-activated receptor gamma (PPARg) signaling pathway - cell viability counter screen (AID 743194); note: nearly all actives have a fitted effect of over 55% in size; note: potency is the fitted concentration of half-maximal effect
Procedure, shortened: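 Viability was measured as CellTiter-Glo luminescence in GeneBLAzer PPARg UAS-bla HEK293H cells. These cells had been exposed 17 h at 37 C to compounds together with rosiglitazone at 50 nM final, with the beta-lactamase readout taken in the same wells.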

[13] = target: Peroxisome proliferator-activated receptor delta (Homo sapiens) (UniProt Q03181); assay: qHTS assay to identify small molecule agonists of the peroxisome proliferator-activated receptor delta (PPARd) signaling pathway (AID 743212; calls by dose curve;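 note: HEK293H cells with PPARd UAS beta-lactamase reporter GeneBLAzer system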)
Procedure, shortened: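 Beta-lactamase reporter readout: a ratiometric FRET signal from the LiveBLAzer substrate after 2 h at room temperature. Compound exposure at 37 °C in PPARδ-bla HEK293H cells driven by an upstream activator sequence.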

[14] = target: Peroxisome proliferator-activated receptor gamma (Homo sapiens) (UniProt P37231); assay: qHTS assay to identify small molecule antagonists of the peroxisome proliferator-activated receptor gamma (PPARg) signaling pathway (AID 743191; calls by dose curve; note: nearly all actives have a fitted effect of over 30% in size)
Procedure, shortened: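 Beta-lactamase reporter under UAS control in HEK293H PPARg-bla cells; compound treatment 17 h at 37C. Read-out: fluorescence intensity after 1 h room-temperature incubation with LiveBLAzer B/G FRET substrate.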

[15] = qHTS assay for small molecule agonists of the antioxidant response element (ARE) signaling pathway (AID 743202; active = well fitted activation curve with a large enough effect in the signal ratio in the repeat runs, not every such curve was filed as active; the % refers to the signal ratio)
Procedure, shortened: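 After 16 hours of compound treatment at 37 C, HepG2 cells with a stably integrated ARE-driven beta-lactamase reporter were loaded 2 hours at room temperature with LiveBLAzer B/G FRET substrate and fluorescence intensity measured.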

[16] = qHTS assay to identify small molecule that activate the aryl hydrocarbon receptor (AhR) signaling pathway - cell viability counter screen (AID 743086);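 note: HepG2 liver cells carrying the AhR DRE luciferase reporter; nearly all actives have a fitted effect of over 45% in size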
Procedure, shortened: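 Cytotoxicity counter screen: CellTiter-Fluor signal (30 min, 37 C) in 4000 HepG2 cells/well carrying the DRE-luciferase reporter, following 24 h compound exposure at 37 C.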

[17] = target: Estrogen receptor (Homo sapiens) (UniProt P03372); assay: qHTS assay to identify small molecule agonists of the estrogen receptor alpha (ER-alpha) signaling pathway (AID 743075; calls by dose curve;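 note: HEK293 GripTite cells with ER-alpha and UAS-driven beta-lactamase reporter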)
[18] = target: Estrogen receptor (Homo sapiens) (UniProt P03372); assay: qHTS assay to identify small molecule agonists of the estrogen receptor alpha (ER-alpha) signaling pathway using the BG1 cell line (AID 743079); conditions: BG1Luc4E2 cells, ERE-luciferase agonist, 22 h; activation: at 70.3 µM (top of the series); note: nearly all actives have a fitted effect of over 20% in size
[19] = qHTS assay to identify small molecule antagonists of the estrogen receptor alpha (ER-alpha) signaling pathway using the BG1 cell line (AID 743080; calls by dose curve;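 note: BG1 cells stimulated with 17beta-estradiol alongside compound; nearly all actives have a fitted effect of over 25% in size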); conditions: BG1Luc4E2 ERE-luciferase antagonist mode, luminescence; activity change, negative = inhibition: at 70.3 µM (top of the series)
Procedure, shortened: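 Readout is ONE-Glo luminescence, taken 30 min at room temperature after reagent addition, preceded by a CellTiter-Fluor viability read; BG1-Luc-4E2 cells had received compound and 17beta-estradiol for 21.5 h at 37 C.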
% is set by controls: 0 for no effect and ±100 for the full control effect.

Chain of Aryl hydrocarbon receptor (Homo sapiens) (P35869 whole entry, looked up): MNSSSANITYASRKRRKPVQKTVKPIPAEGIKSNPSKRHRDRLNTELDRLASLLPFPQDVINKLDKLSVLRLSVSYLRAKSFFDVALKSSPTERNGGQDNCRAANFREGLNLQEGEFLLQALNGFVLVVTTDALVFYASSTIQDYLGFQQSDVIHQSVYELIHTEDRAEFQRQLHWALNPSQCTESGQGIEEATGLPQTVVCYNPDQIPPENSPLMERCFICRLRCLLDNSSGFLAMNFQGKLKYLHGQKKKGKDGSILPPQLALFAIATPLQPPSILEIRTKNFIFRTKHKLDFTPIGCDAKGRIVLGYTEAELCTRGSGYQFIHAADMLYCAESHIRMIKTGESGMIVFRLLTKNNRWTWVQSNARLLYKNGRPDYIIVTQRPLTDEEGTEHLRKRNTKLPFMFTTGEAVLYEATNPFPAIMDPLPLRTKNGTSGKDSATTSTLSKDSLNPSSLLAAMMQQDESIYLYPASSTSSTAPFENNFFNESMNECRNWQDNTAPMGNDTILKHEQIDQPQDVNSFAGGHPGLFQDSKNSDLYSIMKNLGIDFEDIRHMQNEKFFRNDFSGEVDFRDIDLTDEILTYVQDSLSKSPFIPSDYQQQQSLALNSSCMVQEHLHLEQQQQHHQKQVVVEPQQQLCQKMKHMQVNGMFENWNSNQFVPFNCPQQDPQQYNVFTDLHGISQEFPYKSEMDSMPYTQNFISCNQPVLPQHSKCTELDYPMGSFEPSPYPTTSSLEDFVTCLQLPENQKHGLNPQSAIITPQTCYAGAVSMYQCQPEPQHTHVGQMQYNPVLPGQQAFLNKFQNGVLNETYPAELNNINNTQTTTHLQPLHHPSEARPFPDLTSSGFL
Chain of Peroxisome proliferator-activated receptor gamma (Homo sapiens) (P37231 whole entry, looked up): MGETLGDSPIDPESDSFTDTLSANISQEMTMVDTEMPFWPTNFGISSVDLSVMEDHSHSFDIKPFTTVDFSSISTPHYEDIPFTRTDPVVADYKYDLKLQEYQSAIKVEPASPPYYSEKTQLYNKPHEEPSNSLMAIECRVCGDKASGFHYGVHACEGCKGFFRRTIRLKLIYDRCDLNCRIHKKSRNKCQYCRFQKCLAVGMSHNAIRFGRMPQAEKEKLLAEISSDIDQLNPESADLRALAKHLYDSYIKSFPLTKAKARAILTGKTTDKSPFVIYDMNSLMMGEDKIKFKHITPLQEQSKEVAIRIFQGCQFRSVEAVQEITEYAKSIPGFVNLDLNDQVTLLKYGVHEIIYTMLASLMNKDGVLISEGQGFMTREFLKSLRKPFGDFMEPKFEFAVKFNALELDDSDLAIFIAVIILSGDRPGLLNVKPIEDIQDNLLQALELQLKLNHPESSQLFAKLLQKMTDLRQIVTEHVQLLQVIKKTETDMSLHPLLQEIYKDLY
Chain of Peroxisome proliferator-activated receptor delta (Homo sapiens) (Q03181 whole entry, looked up): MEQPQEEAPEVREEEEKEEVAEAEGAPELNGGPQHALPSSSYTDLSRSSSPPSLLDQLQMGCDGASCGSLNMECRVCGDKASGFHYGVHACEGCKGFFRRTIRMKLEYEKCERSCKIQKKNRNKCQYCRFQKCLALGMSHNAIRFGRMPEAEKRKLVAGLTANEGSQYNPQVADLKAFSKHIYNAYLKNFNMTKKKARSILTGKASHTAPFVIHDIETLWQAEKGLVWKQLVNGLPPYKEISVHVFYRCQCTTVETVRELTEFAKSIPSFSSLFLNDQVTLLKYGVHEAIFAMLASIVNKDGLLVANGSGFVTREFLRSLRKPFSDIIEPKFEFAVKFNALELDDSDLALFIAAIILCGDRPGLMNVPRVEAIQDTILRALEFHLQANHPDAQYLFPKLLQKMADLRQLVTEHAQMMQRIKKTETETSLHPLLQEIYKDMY
Chain of Aromatase (Homo sapiens) (P11511 whole entry, looked up): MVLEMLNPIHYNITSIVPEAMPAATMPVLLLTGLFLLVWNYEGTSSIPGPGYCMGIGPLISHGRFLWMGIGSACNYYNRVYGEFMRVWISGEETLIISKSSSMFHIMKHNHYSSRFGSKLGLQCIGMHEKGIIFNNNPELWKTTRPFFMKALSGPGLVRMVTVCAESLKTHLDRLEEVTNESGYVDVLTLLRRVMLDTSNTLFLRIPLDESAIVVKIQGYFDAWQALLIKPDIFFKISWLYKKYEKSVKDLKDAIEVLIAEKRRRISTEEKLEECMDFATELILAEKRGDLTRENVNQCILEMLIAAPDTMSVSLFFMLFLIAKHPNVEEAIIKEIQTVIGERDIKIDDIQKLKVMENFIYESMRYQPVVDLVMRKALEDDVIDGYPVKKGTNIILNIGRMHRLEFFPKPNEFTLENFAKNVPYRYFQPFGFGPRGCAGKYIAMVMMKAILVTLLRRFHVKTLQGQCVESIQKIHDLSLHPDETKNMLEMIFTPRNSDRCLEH
Chain of Estrogen receptor (Homo sapiens) (P03372 whole entry, looked up): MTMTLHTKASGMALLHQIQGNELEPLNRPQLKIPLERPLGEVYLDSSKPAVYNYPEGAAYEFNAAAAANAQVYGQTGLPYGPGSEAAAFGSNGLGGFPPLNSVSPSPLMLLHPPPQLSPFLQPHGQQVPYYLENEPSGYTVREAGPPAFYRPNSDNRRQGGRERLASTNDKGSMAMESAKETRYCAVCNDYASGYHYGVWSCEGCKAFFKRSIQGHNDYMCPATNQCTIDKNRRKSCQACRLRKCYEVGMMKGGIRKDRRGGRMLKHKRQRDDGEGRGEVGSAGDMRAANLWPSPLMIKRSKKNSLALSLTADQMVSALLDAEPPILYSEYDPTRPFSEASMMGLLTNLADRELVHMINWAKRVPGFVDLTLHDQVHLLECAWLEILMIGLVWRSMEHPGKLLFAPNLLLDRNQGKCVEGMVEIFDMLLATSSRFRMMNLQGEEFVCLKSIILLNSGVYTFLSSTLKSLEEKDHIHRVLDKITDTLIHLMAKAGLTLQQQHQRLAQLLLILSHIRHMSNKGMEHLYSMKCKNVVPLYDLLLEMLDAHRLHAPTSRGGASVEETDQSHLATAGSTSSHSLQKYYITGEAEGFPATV

Nc1ccc2cc3ccc(N)cc3nc2c1
active: Potency [3] 16.8 µM and 6.11 µM | Potency [4] 11.9 µM and 6.11 µM | Potency [5] 24.3 µM and 29.8 µM | Potency [6] 43.6 µM
inactive: Potency [1] | Potency [2] | Potency [7] | Potency [8]

Cc1cc(Nc2ccc(O)cc2)ccc1N
active: Potency [9] 54.2 µM | Potency [3] 27.2 µM | Potency [10] 24.2 µM | Potency [12] 12.2 µM
inactive: Potency [1] | Potency [2] | Potency [11] | Potency [6] | Potency [8] | outcome [13]

CC1(C)C(=O)N(Br)C(=O)N1Br
inactive: Potency [1] | Potency [2] | Potency [9] | Potency [3] | Potency [10] | Potency [4] | Potency [11] | Potency [14] | Potency [12] | Potency [15] | Potency [5] | Potency [6] | Potency [7] | Potency [8] | outcome [13]

O=C1c2c(O)ccc(O)c2C(=O)c2c(NCCNCCO)ccc(NCCNCCO)c21
inactive: Potency [1] | Potency [2] | Potency [9] | Potency [4]
active: Potency [3] 9.02 µM | Potency [8] 29.8 µM

[O]=[Zr]
inactive: Potency [1] | Potency [2] | Potency [9] | Potency [3] | Potency [10] | Potency [4] | Potency [16] | Potency [11] | Potency [12] | Potency [5] | Potency [8]

CCC(C)(C)c1cc(O)c(C(C)(C)CC)cc1O
inactive: Potency [1] | Potency [17] | Potency [18] | Potency [9] | Potency [4] | Potency [16] | outcome [13]
active: activity change, negative = inhibition [19] 6.54% | Potency [3] 24.3 µM | Potency [12] 21.9 µM | Potency [5] 54.5 µM | Potency [6] 38.9 µM

CCN1CCN(c2cc(-c3ccc(F)cc3)c3c(n2)CCCCCC3)CC1
inactive: Potency [1] | Potency [2] | Potency [3] | Potency [10] | Potency [4] | Potency [16] | Potency [11] | Potency [14] | Potency [12] | Potency [5] | Potency [6] | Potency [7]

CCCCC(CC)COC(=O)c1ccc(O)cc1 (centres undefined)
active: Potency [2] 54.7 µM | Potency [3] 15.3 µM and 19.3 µM | Potency [10] 27.2 µM | Potency [12] 48.8 µM | Potency [6] 24.5 µM | Potency [8] 38.8 µM
inactive: Potency [1] | Potency [9] | Potency [4] | Potency [16] | Potency [5] | outcome [13]

CC(C)(c1cc(Br)c(OCCO)c(Br)c1)c1cc(Br)c(OCCO)c(Br)c1
active: Potency [12] 17 µM | Potency [5] 18.9 µM | Potency [8] 15.1 µM
inactive: Potency [1] | Potency [17] | Potency [10] | Potency [16] | Potency [11]

NCCCC(O)(P(=O)(O)O)P(=O)(O)O
inactive: Potency [1] | Potency [2] | Potency [9] | Potency [10] | Potency [16] | Potency [12] | Potency [15] | Potency [6] | Potency [8]

COC(=O)NCCC[Si](OC)(OC)OC
inactive: Potency [1] | Potency [2] | Potency [9] | Potency [3] | Potency [10] | Potency [4] | Potency [16] | Potency [11] | Potency [12] | Potency [5] | Potency [8]

CCCCCCC(C)OC(=O)COc1nc(F)c(Cl)c(N)c1Cl (centres undefined)
inactive: Potency [1] | Potency [2] | Potency [9] | Potency [16] | Potency [15] | Potency [5] | outcome [13]

O=C(O)CC(=O)O
inactive: Potency [1] | Potency [2] | Potency [9] | Potency [3] | Potency [10] | Potency [4] | Potency [16] | Potency [11] | Potency [14] | Potency [12] | Potency [5] | Potency [6] | Potency [7] | Potency [8] | outcome [13]

CCCCCCCCCC(=O)N(C)C
inactive: Potency [1] | Potency [2] | Potency [9] | Potency [16] | Potency [5] | Potency [6] | Potency [7] | Potency [8]
